# Results filed as inconclusive are left out. Some compounds were tested as several samples or in several runs, with calls that do not always agree. Calls of active or inactive are those of the source. How the source made its calls: active means hit-call score of the fitted dose curve at least 0.9, where 1 is the maximum; inconclusive means response in the unintended direction; inactive means score below 0.9.
# Molecular target: Estrogen receptor (Homo sapiens) (UniProt P03372)
# Assay: NVS_NR_hER: NovaScreen (NVS) Nuclear Receptor Binding Assay for human Estrogen Receptor (ER) (AID 2283348)
# Experimental: NVS_NR_hER is a biochemical, single-readout assay that uses extracted gene-proteins from MCF7 in a cell-free assay. Measurements were taken 18 hours after chemical dosing in a 96-well plate.NVS_NR_hER is one of one assay component(s) measured or calculated from the NVS_NR_hER assay. It is designed to make measurements of radioligand binding, a form of binding reporter, as detected with scintillation counting signals by Lysate-based radiodetection technology.Data from the assay component NVS_NR_hER was analyzed into 1 assay endpoint. This assay endpoint, NVS_NR_hER, was analyzed in the positive analysis fitting direction relative to DMSO as the negative control and baseline of activity. Using a type of binding reporter, loss-of-signal activity can be used to understand changes in the binding as they relate to the gene ESR1. Furthermore, this assay endpoint can be referred to as a primary readout, because the performed assay has only produced 1 assay endpoint. To generalize the intended target to other relatable targets, this assay endpoint is annotated to the nuclear receptor intended target family, where the subfamily is steroidal.
# Binding assays used specific radioligands (tritiated, iodinated) with non-radioactive competitive displacement ligands in agonist or antagonist protocols (as indicated) and various reference compounds and inhibitors to titrate specific binding to receptors and transporters. Most enzyme assays (CYPs, kinases, phosphatases, proteases, HDACs) used recombinant protein and specific substrates (fluorescence mostly, some colorimetric and radioactive) and inhibitors, followed by a biochemical separation of substrate and product. All assays for the biochemical HTS were initially run in duplicate at a single concentration (10 uM for CYP450 assays and 25 uM for all others). […] Each assay was run with positive and negative controls, and concurrent controls on every plate. The follow-up (secondary) screen tested active chemical-pairs in concentration series, as well as a few additional assays not tested in the primary screen, some selected negative inactives, and several cases re-run in the concentration series for confirmatory purposes.
# Chain of Estrogen receptor (Homo sapiens) (P03372 whole entry, looked up): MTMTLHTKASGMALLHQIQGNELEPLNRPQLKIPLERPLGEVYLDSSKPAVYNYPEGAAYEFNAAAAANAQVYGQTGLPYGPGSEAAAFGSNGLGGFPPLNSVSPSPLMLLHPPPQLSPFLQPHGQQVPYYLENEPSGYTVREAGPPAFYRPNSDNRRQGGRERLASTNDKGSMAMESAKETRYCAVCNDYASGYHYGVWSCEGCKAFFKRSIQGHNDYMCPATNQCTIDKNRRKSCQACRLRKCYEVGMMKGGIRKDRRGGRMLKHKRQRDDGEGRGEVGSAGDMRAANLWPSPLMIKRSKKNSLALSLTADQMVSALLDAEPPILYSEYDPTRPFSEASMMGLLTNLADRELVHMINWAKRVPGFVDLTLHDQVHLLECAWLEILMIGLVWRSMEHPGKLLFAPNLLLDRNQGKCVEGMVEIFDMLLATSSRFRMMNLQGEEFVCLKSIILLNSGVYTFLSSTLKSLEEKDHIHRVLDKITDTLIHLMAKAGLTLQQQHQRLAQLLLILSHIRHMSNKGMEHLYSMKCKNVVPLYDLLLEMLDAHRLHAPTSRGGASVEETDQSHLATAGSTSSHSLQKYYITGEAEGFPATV
Structure (SMILES),outcome,AC50
CN(C)c1ccc(C(=N)c2ccc(N(C)C)cc2)cc1,inactive,
CCC(=O)Oc1ccc(/C(CC)=C(\CC)c2ccc(OC(=O)CC)cc2)cc1,,0.00229 µM (active)
O=C(O)c1ccccc1Nc1cccc(C(F)(F)F)c1,inactive,
COC(=O)C1=C(C)NC(C)=C(C(=O)OCC(C)C)C1c1ccccc1[N+](=O)[O-] (stereo not given),inactive,
CCC(Cc1ccccc1)(C(=O)c1ccc(N2CCOCC2)cc1)N(C)C (stereo not given),inactive,
NC(CO)(CO)CO,inactive,
C#CC1(O)CC[C@H]2[C@@H]3CCC4=CCCC[C@@H]4[C@H]3CC[C@@]21C (stereo not given in full),inactive,0.258 µM (active)
[Cl][In]([Cl])[Cl],inactive,25 µM (active)
CC(C)C1=CC2=CC[C@@H]3[C@](C)(CCC[C@@]3(C)C(=O)O)[C@H]2CC1,inactive,
CC(C)c1ccc2c(C(C)C)cc(C(C)C)c(S(=O)(=O)O)c2c1,inactive,
CCCCCCCCCCCCCCCC[N+](C)(C)CC,inactive,
C/C=C\C/C=C/CCCCCCCCOC(C)=O,inactive,
CCCCC/C=C\C/C=C\CCCCCCCC(=O)OC,inactive,6.14 µM (active)
COc1ccc(C(Cl)=C(c2ccc(OC)cc2)c2ccc(OC)cc2)cc1,,7.49 µM (active)
C=CC(=O)OCCOC(=O)C=C,inactive,
O=C(c1ccc(O)cc1)c1ccc(O)cc1O,,0.481 µM (active)
O=S(=O)(O)c1ccccc1C=Cc1ccc(-c2ccc(C=Cc3ccccc3S(=O)(=O)O)cc2)cc1,inactive,
OC1CCCC1,inactive,
O=C(O)CCCC[C@@H]1SC[C@@H]2NC(=O)N[C@@H]21,inactive,

Structure (SMILES),outcome,AC50
S=C(NC1CCCCC1)NC1CCCCC1,inactive,
COc1ccc(-c2coc3cc(O)ccc3c2=O)cc1,,7.09 µM (active)
O=c1cc(-c2ccccc2)oc2ccccc12,inactive,
O=C(c1ccccc1)c1ccc(O)c(O)c1O,inactive,
CCOC(=O)N1CCC(=C2c3ccc(Cl)cc3CCc3cccnc32)CC1,,0.0259 µM (active)
O=C(Nc1ccccc1SSc1ccccc1NC(=O)c1ccccc1)c1ccccc1,inactive,
Nc1ccc2cc3ccccc3cc2c1,inactive,
CC(C)c1ccc2c(c1)CC[C@H]1[C@](C)(CN)CCC[C@]21C,inactive,
CC(C)(C)C(=O)CCc1ccc(Cl)cc1,inactive,
COc1cc(NC(=O)CC(C)=O)c(OC)cc1Cl,inactive,
CCC(C)OC(=O)c1ccc(O)cc1 (stereo not given),,0.603 µM (active)
Oc1ccc(Cl)cc1Cc1cc(Cl)ccc1O,,25 µM (active)
O=S1(=O)OC(c2ccc(O)cc2)(c2ccc(O)cc2)c2ccccc21,,13.2 µM (active)
CC/C=C\C/C=C\C/C=C\CCCCCCCC(=O)O,,25 µM (active)
O=C1Nc2ccccc2C1(c1ccc(O)cc1)c1ccc(O)cc1,inactive,
Nc1ccc(Oc2ccc(N)c(N)c2)cc1,inactive,
CC(=O)[C@H]1[C@H](C#N)C[C@H]2[C@@H]3CC=C4C[C@@H](O)CC[C@]4(C)[C@H]3CC[C@@]21C,inactive,
CC(=O)OC(C)C,inactive,
